Test results taken from PubChem BioAssay.
The source made the active and inactive calls. Unless noted, how the calls were made is not given here.

Key:
[1] = test system: Wnt5a (protein binding on small-molecule microarray); assay: small molecules binding Wnt5a protein – biophysical, small-molecule microarray, 635/667 nm fluorescence, primary screen (AID 1142); settings: 635 nm fluorescence, higher = more signal;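 further: fluorescence read at 667 nm with signal to noise per printed feature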
[2] = ATP-based viability of Huh7 replicon cells – cell-based, CellTiter-Glo luminescence, basal, 48 h, cytotoxicity control for HCV replication inhibitor project, primary screen (AID 1143); settings: higher = more signal, called active from +8 up or from −8 down;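 further: Huh7 hepatoma cells carrying a hepatitis C replication reporter with no stimulus; test concentration not given here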
[3] = Pseudomonas biofilm growth suppression – PAO1 strain, BacTiter-Glo luminescence, LB-PBS, primary screen (AID 1144); settings: P. aeruginosa PAO1 biofilm, 12 h, higher = more signal
[4] = basal CRE-LacZ reporter activity in PC12 – cell-based, unstimulated, primary screen (AID 1145); settings: no forskolin, luminescence, 4.5 h, higher = more signal, called active from +8 up or from −8 down
[5] = forskolin-driven CRE-LacZ activity in PC12 – cell-based, CRE-LacZ reporter, forskolin-stimulated, primary screen (AID 1146); settings: luminescence, 4.5 h, higher = more signal, called active from +8 up or from −8 down;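 further: PC12 cells with 6xCRE LacZ reporter stimulated by forskolin 10 µM; beta-galactosidase reporter signal reflecting CREB driven transcription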
[6] = molecular target: Streptavidin (Streptomyces avidinii) (UniProt P22629); assay: compounds binding control protein streptavidin – biophysical, small-molecule microarray, 635/667 nm fluorescence, artefact control for SMM compound annotation, primary screen (AID 1147); settings: higher = more signal;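 further: signal reflects streptavidin binding to arrayed compounds as a control protein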
Streptavidin (Streptomyces avidinii), sequence (P22629 whole entry, looked up): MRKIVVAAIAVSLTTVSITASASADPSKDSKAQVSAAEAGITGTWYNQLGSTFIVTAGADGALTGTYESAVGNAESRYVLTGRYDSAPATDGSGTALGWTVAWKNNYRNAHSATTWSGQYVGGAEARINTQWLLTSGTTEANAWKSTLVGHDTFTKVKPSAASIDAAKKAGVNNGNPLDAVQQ

[7] = probe aInhba binding on compound microarray – biochemical, small-molecule microarray, 635/667 nm fluorescence, primary screen (AID 1148); settings: higher = more signal;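 further: score merges 667nm spot fluorescence with signal-to-noise for antibody binding to printed compounds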
Torsin-1A (Homo sapiens) [8] = molecular target: Torsin-1A (Homo sapiens) (UniProt O14656); assay: TOR1A wild-type binding on microarray – cell lysate, small-molecule microarray, lysate, 635/667 nm, primary screen (AID 1149); settings: COS7 hTOR1A-WT lysate, 635 nm fluorescence, higher = more signal
Torsin-1A (Homo sapiens), sequence (O14656 whole entry, looked up): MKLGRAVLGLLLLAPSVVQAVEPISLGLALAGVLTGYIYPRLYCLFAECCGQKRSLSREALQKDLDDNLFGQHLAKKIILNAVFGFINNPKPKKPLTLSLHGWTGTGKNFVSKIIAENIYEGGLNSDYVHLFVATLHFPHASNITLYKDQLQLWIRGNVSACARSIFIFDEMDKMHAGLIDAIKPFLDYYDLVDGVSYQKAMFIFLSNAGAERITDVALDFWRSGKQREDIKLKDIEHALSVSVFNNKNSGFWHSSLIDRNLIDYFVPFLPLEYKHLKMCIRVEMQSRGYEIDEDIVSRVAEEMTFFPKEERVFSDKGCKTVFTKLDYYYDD

Torsin-1A (Homo sapiens) [9] = molecular target: Torsin-1A (Homo sapiens) (UniProt O14656); assay: torsin A mutant lysate binding on microarrays – cell lysate, small-molecule microarray, COS7 lysate, 635/667 nm fluorescence, primary screen (AID 1150); settings: COS7 hTOR1A mutant lysate, 635 nm fluorescence, higher = more signal;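 further: score pools 667 nm emission and signal to noise measuring lysate protein binding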
[10] = test system: Sonic hedgehog protein (Shh); assay: Sonic hedgehog microarray binding compounds – biochemical, small-molecule microarray, 635/667 nm fluorescence, primary screen (AID 1151); settings: 635 nm fluorescence, higher = more signal;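 further: Shh protein binding to compounds spotted on small-molecule microarray slides; score combines spot fluorescence intensity with signal-to-noise across triplicate slides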
[11] = optical density shifts of acrAB sulA E. coli – strain DRC41, OD650, 48 h, E. coli filamentation inducer project, primary screen (AID 1152); settings: higher = more signal, called active from +8 up or from −8 down;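 further: E. coli MC1000 strain DRC41 lacking acrAB efflux pump and sulA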
[12] = probe aLefty1 binding on compound microarray – biochemical, small-molecule microarray, 635/667 nm fluorescence, primary screen (AID 1153); settings: higher = more signal;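 further: score merges spot fluorescence with signal-to-noise ratio from the scanned slide images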
[13] = plasmodial surface anion channel blockers, osmotic lysis – cell-based, P. falciparum Indochina, OD700, 1 h, primary screen (AID 1154); settings: P. falciparum Indochina infected RBC osmotic lysis, higher = more signal, called active from +8 up or from −8 down
[14] = plasmodial surface anion channel blockers, osmotic lysis – cell-based, P. falciparum Indochina, OD700, 2 h, primary screen (AID 1155);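 further: lysis reports solute entry through the parasite surface anion channel PSAC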; settings: P. falciparum Indochina infected erythrocytes, higher = more signal, called active from +8 up or from −8 down
[15] = changes in parasitized red cell lysis, either direction – P. falciparum Indochina, OD700, 3 h, PSAC antagonist project, primary screen (AID 1156); settings: P. falciparum-infected erythrocytes, osmotic lysis, higher = more signal, called active from +8 up or from −8 down
[16] = plasmodial surface anion channel blockers, osmotic lysis – cell-based, P. falciparum Indochina, OD700, 18 h, primary screen (AID 1157); settings: P. falciparum Indochina infected erythrocytes, osmotic lysis OD700, 18 h; higher = more signal, called active from +8 up or from −8 down
[17] = S6 kinase pathway phospho-S6 level changes – cell-based, A549, cytoblot, luminescence, serum-stimulated, primary screen (AID 1158); settings: 5 h, higher = more signal;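 further: serum-stimulated A549 lung adenocarcinoma cells; signal is phosphorylated S6 detected by cytoblot immunostaining with HRP secondary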
[18] = molecular target: NADPH oxidase 2 (Homo sapiens) (UniProt P04839); assay: compounds shifting NOX2 Amplex Red fluorescence – cell-based, HEK293-NOX2, PMA-stimulated, NOX inhibitor project, primary screen (AID 1159); settings: 45 min, higher = more signal, called active from +8 up or from −8 down; further: test concentration not given here
NADPH oxidase 2 (Homo sapiens), sequence (P04839 whole entry, looked up): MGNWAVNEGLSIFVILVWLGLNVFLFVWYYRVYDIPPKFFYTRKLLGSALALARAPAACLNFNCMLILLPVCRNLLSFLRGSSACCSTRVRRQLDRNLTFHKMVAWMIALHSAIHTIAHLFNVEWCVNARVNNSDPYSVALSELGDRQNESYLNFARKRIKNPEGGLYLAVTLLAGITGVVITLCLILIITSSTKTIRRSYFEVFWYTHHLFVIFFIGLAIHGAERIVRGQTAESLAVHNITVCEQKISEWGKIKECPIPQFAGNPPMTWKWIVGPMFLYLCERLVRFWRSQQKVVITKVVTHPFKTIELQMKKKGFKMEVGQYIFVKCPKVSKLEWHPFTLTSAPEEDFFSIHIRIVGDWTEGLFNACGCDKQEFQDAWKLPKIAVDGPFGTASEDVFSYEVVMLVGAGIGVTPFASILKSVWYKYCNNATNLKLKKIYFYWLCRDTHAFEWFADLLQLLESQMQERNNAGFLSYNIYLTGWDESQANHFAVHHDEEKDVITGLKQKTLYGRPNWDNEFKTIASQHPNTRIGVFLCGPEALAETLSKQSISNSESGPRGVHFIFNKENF

[19] = molecular target: NADPH oxidase 4 (Homo sapiens) (UniProt Q9NPH5); assay: compounds shifting NOX4 Amplex Red fluorescence – cell-based, HEK293-NOX4, tetracycline-induced, NOX inhibitor project, primary screen (AID 1160); settings: HEK293-NOX4, Amplex Red H2O2 fluorescence, 45 min; higher = more signal, called active from +8 up or from −8 down
NADPH oxidase 4 (Homo sapiens), sequence (Q9NPH5 whole entry, looked up): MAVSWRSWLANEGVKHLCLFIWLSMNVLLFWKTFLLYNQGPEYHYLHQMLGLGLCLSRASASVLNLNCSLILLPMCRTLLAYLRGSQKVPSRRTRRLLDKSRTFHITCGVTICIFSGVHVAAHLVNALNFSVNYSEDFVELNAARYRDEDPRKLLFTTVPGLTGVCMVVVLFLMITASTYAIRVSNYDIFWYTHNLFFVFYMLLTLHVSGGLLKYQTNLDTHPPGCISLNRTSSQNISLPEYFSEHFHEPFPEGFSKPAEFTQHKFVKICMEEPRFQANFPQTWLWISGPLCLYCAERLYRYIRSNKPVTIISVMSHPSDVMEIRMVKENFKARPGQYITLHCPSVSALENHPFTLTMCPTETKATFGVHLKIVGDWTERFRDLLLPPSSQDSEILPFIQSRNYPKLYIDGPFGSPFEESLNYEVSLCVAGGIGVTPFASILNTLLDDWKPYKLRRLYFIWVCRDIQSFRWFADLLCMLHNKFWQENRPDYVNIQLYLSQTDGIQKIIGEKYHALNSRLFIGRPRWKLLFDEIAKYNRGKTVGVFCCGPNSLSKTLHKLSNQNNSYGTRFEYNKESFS

[20] = molecular target: NADPH oxidase 5 (Homo sapiens) (UniProt Q96PH1); assay: compounds shifting NOX5 Amplex Red fluorescence – cell-based, HEK293-NOX5, NOX inhibitor project, primary screen (AID 1161); settings: HEK293-NOX5, ionomycin, 45 min, higher = more signal
NADPH oxidase 5 (Homo sapiens), sequence (Q96PH1 whole entry, looked up): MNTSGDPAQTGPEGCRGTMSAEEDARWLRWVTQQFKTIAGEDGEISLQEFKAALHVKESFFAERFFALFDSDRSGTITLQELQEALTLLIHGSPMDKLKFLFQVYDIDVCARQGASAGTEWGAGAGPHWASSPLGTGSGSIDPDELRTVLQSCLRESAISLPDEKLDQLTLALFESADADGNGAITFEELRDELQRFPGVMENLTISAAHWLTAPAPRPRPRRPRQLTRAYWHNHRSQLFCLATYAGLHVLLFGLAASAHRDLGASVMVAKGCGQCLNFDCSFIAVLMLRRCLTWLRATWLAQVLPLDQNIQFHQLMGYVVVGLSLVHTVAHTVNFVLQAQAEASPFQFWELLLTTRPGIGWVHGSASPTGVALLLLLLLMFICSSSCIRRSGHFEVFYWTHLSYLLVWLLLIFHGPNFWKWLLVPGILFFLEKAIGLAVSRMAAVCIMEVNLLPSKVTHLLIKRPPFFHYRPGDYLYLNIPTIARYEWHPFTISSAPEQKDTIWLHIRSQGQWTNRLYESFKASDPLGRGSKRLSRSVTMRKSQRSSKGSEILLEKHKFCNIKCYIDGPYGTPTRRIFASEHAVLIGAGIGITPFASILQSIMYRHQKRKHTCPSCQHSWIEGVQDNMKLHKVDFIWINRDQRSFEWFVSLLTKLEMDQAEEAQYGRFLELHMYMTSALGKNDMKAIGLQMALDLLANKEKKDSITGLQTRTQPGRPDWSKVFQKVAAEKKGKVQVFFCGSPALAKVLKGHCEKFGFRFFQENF

SMILES	composite z-score [1]	z-score [2]	z-score [3]	z-score [4]	z-score [5]	composite z-score [6]	composite z-score [7]	composite z-score (Torsin-1A (Homo sapiens) [8])	composite z-score (Torsin-1A (Homo sapiens) [9])	composite z-score [10]	z-score [11]	composite z-score [12]	z-score [13]	z-score [14]	z-score [15]	z-score [16]	z-score [17]	z-score [18]	z-score [19]	z-score [20]
CCOC1=C2C(c3ccc(C)cc3)N(S(=O)(=O)c3ccc(C)cc3)CC2n2c(=O)n(-c3ccccc3)c(=O)n2C1 (stereo not given)	0.323	-0.576 (inactive)	1.11 (inactive)	0.0331 (inactive)	0.0749 (inactive)	1.09	0.0135	0.301	0.254	0.254	-0.346 (inactive)	0.175	1.08 (inactive)	1.32 (inactive)	0.458 (inactive)	0.807 (inactive)	-0.0263	1.22 (inactive)	0.965 (inactive)	0.536
CCCC[C@@H]1C[C@H]1[C@@H](NC(=O)c1ccccc1)c1ccc(-c2ccccc2)cc1	-0.0558	-4.35 (inactive)	0.257 (inactive)	0.0075 (inactive)	0.31 (inactive)	0.301	-0.0736	-0.256	-0.0118	-1.11	-1.66 (inactive)	0.212	11.5 (active)	1.95 (inactive)	1.57 (inactive)	1.16 (inactive)	0.319	-1.68 (inactive)	-2.79 (inactive)	0.666
[N-]=[N+]=Nc1ccccc1[C@@H]1OC(c2ccc(OCCCO)cc2)=N[C@]1(CCS(=O)(=O)c1ccccc1)C(=O)O	0.301	-0.781 (inactive)	1.08 (inactive)	0.0594 (inactive)	-0.0642 (inactive)	1.04	0.0559	0.164	0.719	0.848	0.604 (inactive)	0.568	28.8 (active)	24.4 (active)	0.971 (inactive)	4.63 (inactive)	-0.067	-2.5 (inactive)	-0.0168 (inactive)	0.778
COC(=O)C(CC#Cc1ccc2c(c1)[C@]1(C(=O)N2)[C@H](C(=O)N2CCCCCCC2)[C@H]2C(=O)O[C@H](c3ccccc3)[C@H](c3ccccc3)N2[C@@H]1c1ccccc1OCCO)C(=O)OC	2.44	-3.54 (inactive)	-0.429 (inactive)	-0.141 (inactive)	-0.81 (inactive)	4.06	2.24	3.84	3.73	2.04	-0.984 (inactive)	3.08	1.49 (inactive)	0.918 (inactive)	0.573 (inactive)	0.417 (inactive)	-0.0756	0.445 (inactive)	0.262 (inactive)	1.22
CN(C)CCCC[C@@H]1NC(=O)[C@@H]2C[C@H](C(=O)NCCCCCN)[C@H](c3ccc(O)cc3)N2C1=O	-0.286	0.202 (inactive)	-0.504 (inactive)	0.549 (inactive)	0.304 (inactive)	1.26	-0.0639	0.424	0.901	-0.631	0.195 (inactive)	-0.056	-0.327 (inactive)	0.0694 (inactive)	0.494 (inactive)	-0.0676 (inactive)	-0.431	-0.487 (inactive)	-0.159 (inactive)	0.701
C=CCN1Cc2ccccc2C[C@]2(N=C(c3ccc(OCCCO)cc3)O[C@@H]2c2ccccc2)C1=O	0.469	-4.28 (inactive)	-0.066 (inactive)	1.64 (inactive)	-1.28 (inactive)	-0.138	0.167	0.821	1.15	1.81	1.35 (inactive)	0.32	24.3 (active)	12.6 (active)	-0.0845 (inactive)	1.93 (inactive)	1.95	-2.9 (inactive)	0.272 (inactive)	-2.7
CCN(CC)c1ccc(N2CC=CC34O[C@@H]5C=CCCOC(=O)C5[C@H]3C(=O)N(CCCO)[C@@H]4C2=O)cc1 (stereo not given in full)	-0.0601	-2.8 (inactive)	-0.657 (inactive)	0.0605 (inactive)	-1.14 (inactive)	-0.619	0.0051	-0.143	-0.419	0.327	1.44 (inactive)	-0.28	0.555 (inactive)	-0.829 (inactive)	-0.305 (inactive)	-1.15 (inactive)	1.09	-0.0899 (inactive)	-1.23 (inactive)	0.374
Cc1ccc(N2C(=O)c3ccccc3[C@@H](C(=O)NC(C)C)[C@@H]2c2ccc(CO)cc2)nc1	0.635	-2.73 (inactive)	-1.83 (inactive)	0.351 (inactive)	0.807 (inactive)	-0.896	-0.104	-1.73	2.08	-0.473	0.358 (inactive)	-0.641	2.41 (inactive)	0.474 (inactive)	0.884 (inactive)	0.596 (inactive)	0.45	0.0802 (inactive)	-1.16 (inactive)	-2.61
C=C(C(=O)CC[C@@H](OC(=O)c1cccnc1)c1ccc(OCCO)cc1)C(C)C	0.725	-8.32 (active)	0.118 (inactive)	20 (active)	0.12 (inactive)	-0.136	-0.128	0.0998	0.97	1.58	-1.07 (inactive)	0.0043	3.66 (inactive)	2.48 (inactive)	-6.06 (inactive)	0.822 (inactive)	-0.917	-4.23 (inactive)	-1.19 (inactive)	-1.6
